Screens (PubChem)
Only some compounds are listed: those with a hit (about 3.4% of all), similar ones and a draw of the others.
GPR151 ag = activators of human GPR151 | Q8TDV0 | PathHunter beta-arrestin GPR151 cells, luminescence | activation, % at 11.2 µM | 650,000 compounds, 1% hits | AID 1508602; in the data active = activation above about 4.9%
FBW7 act = human FBW7 E3 ligase activation, primary screen; 650,000 compounds, 0.13% hits; Q969H0; normalized activity (activation), % at 26.1 µM; AID 1259310; AlphaScreen FBW7–phospho-cyclin E peptide binding, activator screen; in the data active = normalized activity above about 1.9%;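 also: purified mutant Fbw7 with reduced substrate affinity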
MITF primary = inhibitors of human MITF; AID 1259374; AlphaScreen MITF homodimerization, bead proximity signal; 650,000 compounds, 0.91% hits; inhibition, % at 2.6 µM; in the data active = inhibition above about 50%
TEAD-YAP block = TEAD-YAP interaction inhibition. HEK-TIYL cells, TEAD-Gal4/YAP UAS-luciferase luminescence. inhibition, % at 9.12 µM. 640,000 compounds, 1.4% hits. AID 1259422; in the data active = inhibition above about 32%
GPR151 confirm = human GPR151 activation, confirmation screen; shares compounds with GPR151 ag; GPR151 PathHunter beta-arrestin cells, luminescence, 90 min; % of EA-reagent control over plate median; activation, % at 11.2 µM; 6,700 tested, under 10 active;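 active = mean percent activation across replicates above the confirmation screen cutoff of 4.91%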
GPR119 ag = GPR119 activation, counter-screen for GPR151 activators; shares compounds with GPR151 ag; GPR119 PathHunter beta-arrestin cells, luminescence, 90 min; 0 = compound-well median, 100 = enzyme-acceptor control; activation, % at 11.2 µM; 6,700 compounds, 0.3% hits;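 active = mean percent activation in the counterscreen above 29.09%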;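 also: counterscreen on off-target GPR119 to flag nonselective hits from the GPR151 activator screen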
Target sequence (Q8TDV5 whole entry, looked up): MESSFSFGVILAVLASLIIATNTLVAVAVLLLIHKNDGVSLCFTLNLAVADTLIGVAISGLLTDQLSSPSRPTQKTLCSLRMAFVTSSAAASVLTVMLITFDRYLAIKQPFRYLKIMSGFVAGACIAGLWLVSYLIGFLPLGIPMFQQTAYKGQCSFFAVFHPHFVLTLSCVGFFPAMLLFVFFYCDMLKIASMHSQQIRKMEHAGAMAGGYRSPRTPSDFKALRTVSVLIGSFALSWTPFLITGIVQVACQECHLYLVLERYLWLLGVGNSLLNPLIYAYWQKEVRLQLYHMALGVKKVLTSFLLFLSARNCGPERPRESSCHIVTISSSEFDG
Of the large screens only hits and unclear results are named; the others gave an inactive call (follow-up assays come after a bar, where shown); ! = a repeat was not active.

COc1ccc(C(=O)NC(NC(C)(C)C)C(Cl)(Cl)Cl)cc1 (stereo unspecified)	none
Cc1cc(C)nc(SCC(=O)N2CCCCC2)n1	GPR151 ag 7.5 | GPR151 confirm inactive | GPR119 ag inactive
CCOC(=O)COc1cc(C)cc2oc(=O)cc(-c3ccccc3)c12	GPR151 ag 5.2 | GPR151 confirm inactive | GPR119 ag inactive
CC1(C(=O)NNC(=S)NCc2ccco2)CC1(Cl)Cl (stereo unspecified)	GPR151 ag 5.3 | GPR151 confirm inactive | GPR119 ag inactive
Cc1cc(C(=O)Nc2ccc(F)cc2F)ccc1[N+](=O)[O-]	GPR151 ag 5.2 | GPR151 confirm inactive | GPR119 ag inactive
CC(=O)OC12CC3C(C1C(C)=NN2C(=O)C(=O)N1N=C(C)C2C4C(CC21OC(C)=O)C4(C)C)C3(C)C (stereo unspecified)	GPR151 ag 7.8 | GPR151 confirm inactive | GPR119 ag inactive
COc1cccc(-c2ocnc2C(=O)Nc2cccnc2)c1	none
c1ccc(CSc2ccc3nnc(-c4ccccn4)n3n2)cc1	none
O=C(Nc1nc(-c2cc3ccccc3o2)cs1)c1cc2ccccc2oc1=O	GPR151 ag 21 | GPR151 confirm inactive | GPR119 ag inactive
COC(=O)c1cc(S(=O)(=O)N2CCC(C)CC2)ccc1F	GPR151 ag 11.5 | GPR151 confirm inactive | GPR119 ag inactive
COc1ccc2[nH]c3c(=O)n(CC(=O)NCc4ccccc4)c(=S)[nH]c3c2c1	none
NCc1cccc(CNC(=O)c2c[nH]c3cc(-c4cn[nH]c4)ccc23)c1	GPR151 ag 5.1 | GPR151 confirm inactive | GPR119 ag inactive
CCOc1cc2c(cc1OCC)C(c1ccc(OC)cc1F)NCC2 (stereo unspecified)	none
CCOC(=O)N1CCN(c2c(-c3ccc4c(c3)OCC(=O)N4)c(=O)c2=O)CC1	none
COc1ccccc1N1CCN(C(=O)COc2cccc(C)c2C)CC1	none
CC1CCN(S(=O)(=O)c2cccc(-c3nnc(-c4cccc([N+](=O)[O-])c4)o3)c2)CC1	GPR151 ag 5.6 | GPR151 confirm inactive | GPR119 ag inactive
COC(=O)c1cc(OC)c(OC)cc1NC(=S)Nc1ccccc1	none
COc1ccc(Br)cc1CN1CCCCC1	none
Cc1ccc(C2=NS(=O)(=O)N(C)C(C(=O)NCc3ccccn3)=C2)cc1	GPR151 ag 6.9 | GPR151 confirm inactive | GPR119 ag inactive
COc1ccc(/C=N/NC(=O)COc2ccc(C)cc2)cc1O	none
CCn1c(=NC(=O)c2ccco2)sc2cc3c(cc21)OCCO3	GPR151 ag 5.7 | GPR151 confirm inactive | GPR119 ag inactive
CN(C)c1ncnc2c1C(c1ccc([N+](=O)[O-])cc1)c1c(ncnc1N(C)C)O2	GPR151 ag 6.2 | GPR151 confirm inactive | GPR119 ag inactive
O=C(CC1CS(=O)(=O)CC1CC(=O)Nc1ccccc1)Nc1ccccc1 (stereo unspecified)	none
CCc1ccc(NC(=O)C2(S(=O)(=O)c3ccc(C)cc3)CC2)cc1	none
CC(=O)c1cccc(NC(=O)CC2S\C(=N/N=C/C=C/c3ccccc3)NC2=O)c1 (stereo unspecified)	GPR151 ag 9.3 | GPR151 confirm inactive | GPR119 ag inactive
CC(=O)CC(=O)Nc1cccc(Cl)c1	none
O=C(c1ccccc1)c1ccc2c(c1)C(=O)N(c1cccc(O)c1)C2=O	none
CCc1nn(C(CC)C(=O)NC2CCCC2)c(=O)c2cc3oc(C)cc3n12 (stereo unspecified)	GPR151 ag 13 | GPR151 confirm inactive | GPR119 ag inactive
CCCC1CCc2c(sc(NS(=O)(=O)c3ccc(NC(C)=O)cc3)c2C(N)=O)C1 (stereo unspecified)	GPR151 ag 10 | GPR151 confirm inactive | GPR119 ag inactive
Cc1ccc(O)c(NC(=O)c2onc(C)c2Cl)c1	none
COc1cccc(CC(=O)NCC2COc3ccccc3O2)c1OC (stereo unspecified)	none
Cc1nc2sc3c(c2c(=O)n1-n1cccc1)CCCC3	GPR151 ag 5.9 | GPR151 confirm inactive | GPR119 ag inactive
COC(=O)CSC1=C(C#N)C(c2ccccc2)C(C(=O)Nc2ccccc2)=C(C)N1 (stereo unspecified)	GPR151 ag 5.7 | GPR151 confirm inactive | GPR119 ag inactive
Cn1c(SCC(N)=O)nnc1-c1ccc2c(c1)OCO2	GPR151 ag 9.6 | GPR151 confirm inactive | GPR119 ag inactive
NC(=O)C1(N2CCCCC2)CCN(C(=S)Nc2ccc(F)cc2)CC1	none
CCN(CC)S(=O)(=O)c1ccc(C(=O)Nc2nnc(-c3ccc(OC)cc3)o2)cc1	GPR151 ag 5.3 | GPR151 confirm inactive | GPR119 ag inactive
COc1cc(C(=O)NCCc2sc(C)nc2C)cc(OC)c1OC	none
O=C(CN(CC1CCCO1)C(=O)CCC(=O)Nc1ccccn1)NCC1CCCO1 (stereo unspecified)	GPR151 ag 5.0 | GPR151 confirm inactive | GPR119 ag inactive
COC(=O)COc1ccc(/C=C2\Oc3cc(OC)ccc3C2=O)cc1OC	none
CCOc1cc(CN2CCCC2)ccc1OC	none
CC(N)(Cc1ccc(O)cc1)C(=O)O (stereo unspecified)	GPR151 ag 5.2! | GPR151 confirm inactive | GPR119 ag inactive
CCOC(=O)C(C)Sc1nc(N)c(NC(=O)c2ccco2)c(=O)[nH]1 (stereo unspecified)	none
Cc1cc(C)cc(N(C(C)C(=O)O)S(C)(=O)=O)c1 (stereo unspecified)	GPR151 ag 5.5 | GPR151 confirm inactive | GPR119 ag inactive
Cn1c(SCC(=O)Nc2ccc(F)c([N+](=O)[O-])c2)nnc1-c1ccccc1	none
COc1ccc(-n2nnc3c(N4CCN(C(=O)Cc5ccc(Cl)cc5)CC4)ncnc32)cc1	GPR151 ag 5.5 | GPR151 confirm inactive | GPR119 ag inactive
C=CCN1C(=O)C2C(C(=O)NC)C3C=CC2(O3)C1C(=O)NC1CCCCC1 (stereo unspecified)	none
COc1cccc(Cn2c(=O)[nH]c3ncc(-c4cc(OC)c(OC)c(OC)c4)nc32)c1	none
COc1ccc(-c2ccc(SCC(=O)Nc3c[nH]c(=O)[nH]c3=O)nn2)cc1OC	none
CCOc1cccc2c1OC1(C)CC2NC(=S)N1 (stereo unspecified)	none
O=C(N/N=C\C(Br)=C\c1ccccc1)c1ccc(F)cc1	none
CCCCc1cc(=O)oc2cc(OCc3ccccc3F)ccc12	none
COc1cc(/C=C2\SC(NC(C)=O)=NC2=O)cc(Br)c1OC(C)=O	GPR151 ag 7.4 | GPR151 confirm inactive | GPR119 ag inactive
CCNC(=O)C(=O)N/N=C/c1ccccc1	GPR151 ag 8.2 | GPR151 confirm inactive | GPR119 ag inactive
COC(=O)Cn1c2cc(OC)c(OC)cc2c2nc(=O)cc(C)n21	GPR151 ag 8.8 | GPR151 confirm inactive | GPR119 ag inactive
O=C(Cc1ccccc1[N+](=O)[O-])NNC(=O)Nc1ccc2c(c1)OCO2	GPR151 ag 5.1 | GPR151 confirm inactive | GPR119 ag inactive
